Data taken from the supplement of paper PMC12350171.
Structures can show the parent of a compound that is named as a salt.

Columns and labels:
Details in all cases: 20 µM
[1] = tested on: Salmonella enterica typhimurium; assay: growth AUC normalised to DMSO control (fraction of control); higher = less growth inhibition, active = hit call of the paper
In short: (§1)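 Hemin and NAD were added to the medium for Haemophilus parainfluenzae. All pathogens, after two anaerobic passages, were inoculated at a starting OD578 of 0.01 into pre-reduced mGAM plates with 20 μM compound and 1% DMSO under breathable seals, and OD578 was read hourly for 24 h in three biological replicates. AUC of each growth curve was obtained with the trapezoidal rule up to the exponential-to-stationary transition and normalised to DMSO controls from the same plate.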

Shigella flexneri = assay: as above
In short: as §1

Vibrio cholerae = assay: as above
In short: as §1

[2] = tested on: Yersinia pseudotuberculosis; assay: as above
In short: as §1

P. vulgatus RND KO = assay: growth AUC normalised to DMSO control (median) (fraction of control); higher = less growth inhibition, active = hit call of the paper
In short: (§2)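 For normalised area under the curve, growth curves were truncated at entry into stationary phase, integrated by the trapezoidal rule and divided against vehicle wells on the same plate. The curves came from strains passaged twice overnight without oxygen and then grown in mGAM in 96-well plates at a starting OD578 of 0.01. Each well held an approved-drug library compound at 20 μM with 1% DMSO, and OD578 was read hourly for 24 h in an anaerobic incubator. Values are medians of three biological replicates.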

P. vulgatus WT = assay: as above
In short: as §2

[3] = tested on: S. enterica typhimurium WT; assay: as above
In short: as §2

[4] = tested on: S. enterica typhimurium tolC KO; assay: as above
In short: as §2

Measured: growth AUC normalised to DMSO control
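For growth AUC normalised to DMSO control (median) in this document: active when median AUC fell below 0.1.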

CN[C@H]1CC[C@@H](c2ccc(Cl)c(Cl)c2)c2ccccc21 [Sertraline]
inactive: [1] 0.992 | Shigella flexneri 0.978 | Vibrio cholerae 0.928 | [2] 1.01 | P. vulgatus RND KO 0.998 | P. vulgatus WT 1.02 | [3] 0.999 | [4] 0.945

CCCCNC(=O)NS(=O)(=O)c1ccc(C)cc1 [Tolbutamide]
inactive: [1] 1.01 | Shigella flexneri 0.995 | Vibrio cholerae 0.956 | [2] 0.998 | P. vulgatus RND KO 1.02 | P. vulgatus WT 1.04 | [3] 0.996 | [4] 1

O=C(N/N=C/c1ccc([N+](=O)[O-])o1)c1ccc(O)cc1 [Nifuroxazide]
inactive: [2] 0.96 | P. vulgatus RND KO 0.883 | P. vulgatus WT 0.861 | [3] 0.924 | [4] 0.862
active: [1] 0.866 | Shigella flexneri 0.189 | Vibrio cholerae 0.623

CC(N)CCCC(C)(C)O (stereo not drawn) [Heptaminol hydrochloride]
inactive: [1] 1 | Shigella flexneri 0.999 | Vibrio cholerae 0.986 | [2] 0.997 | P. vulgatus RND KO 1.01 | P. vulgatus WT 1.05 | [3] 1.01 | [4] 0.996

Cn1ccnc1S [Methimazole]
inactive: [1] 1.01 | Shigella flexneri 1.02 | Vibrio cholerae 1.02 | [2] 1.01 | P. vulgatus RND KO 0.996 | P. vulgatus WT 1.01 | [3] 1 | [4] 0.988

CC(C(=O)O)c1ccc(-c2ccccc2)c(F)c1 (stereo not drawn) [Flurbiprofen]
inactive: [1] 0.986 | Shigella flexneri 0.98 | Vibrio cholerae 0.96 | [2] 0.985 | P. vulgatus RND KO 0.994 | P. vulgatus WT 0.991 | [3] 0.995 | [4] 0.977

CC(=C(CCO)SSCC1CCCO1)N(C=O)Cc1cnc(C)nc1N (stereo in doubt) [Fursultiamine hydrochloride]
inactive: [1] 1.01 | Shigella flexneri 0.965 | Vibrio cholerae 1 | [2] 1.01 | P. vulgatus RND KO 1.02 | P. vulgatus WT 0.995 | [3] 0.986 | [4] 0.999

Nc1ncn(C2OC(CO)C(O)C2O)c(=O)n1 (stereo not drawn) [Azacytidine-5]
inactive: [1] 1.02 | Shigella flexneri 1.04 | Vibrio cholerae 1.02 | [2] 1.04 | P. vulgatus RND KO 0.999 | P. vulgatus WT 0.996 | [3] 0.977 | [4] 0.963

COc1ccc2c(c1)c(CC(=O)OCC(=O)O)c(C)n2C(=O)c1ccc(Cl)cc1 [Acemetacin]
inactive: [1] 0.979 | Shigella flexneri 0.965 | Vibrio cholerae 0.985 | [2] 0.985 | P. vulgatus RND KO 0.855 | P. vulgatus WT 0.866 | [3] 0.993 | [4] 0.969

CN1[C@@H]2CC[C@H]1C[C@@H](OC(c1ccccc1)c1ccccc1)C2 [Benztropine mesylate]
inactive: [1] 1 | Shigella flexneri 1.01 | Vibrio cholerae 1 | [2] 1.01 | P. vulgatus RND KO 0.944 | P. vulgatus WT 0.904 | [3] 0.998 | [4] 0.195

C#C[C@]1(O)CC[C@H]2[C@@H]3CCC4=CC(=O)CC[C@@H]4[C@H]3CC[C@@]21CC [(D-) Norgestrel]
inactive: [1] 0.98 | Shigella flexneri 0.938 | Vibrio cholerae 0.961 | [2] 0.979 | P. vulgatus RND KO 0.989 | P. vulgatus WT 0.974 | [3] 0.998 | [4] 1

Cc1nc2n(c(=O)c1CCN1CCC(c3noc4cc(F)ccc34)CC1)CCCC2 [Risperidone]
inactive: [1] 1 | Shigella flexneri 0.997 | Vibrio cholerae 0.995 | [2] 1 | P. vulgatus RND KO 1.03 | P. vulgatus WT 1.03 | [3] 0.997 | [4] 0.993

CC[C@@]1(O)C(=O)OCc2c1cc1n(c2=O)Cc2cc3c(CN(C)C)c(O)ccc3nc2-1 [Topotecan]
inactive: [1] 1.05 | Shigella flexneri 1.04 | Vibrio cholerae 1.03 | [2] 1.02 | P. vulgatus RND KO 1.01 | P. vulgatus WT 1.02 | [3] 1.02 | [4] 0.983

C[C@]12CC[C@H]3C(=CCc4cc(O)ccc43)[C@@H]1CCC2=O [Equilin]
inactive: [1] 1.01 | Shigella flexneri 0.993 | Vibrio cholerae 0.99 | [2] 1.01 | P. vulgatus RND KO 0.993 | P. vulgatus WT 0.991 | [3] 1 | [4] 0.95

O=C(O)CN(CCN(CC(=O)O)CC(=O)O)CCN(CC(=O)O)CC(=O)O [Pentetic acid]
inactive: [1] 1 | Shigella flexneri 1.01 | Vibrio cholerae 1.03 | [2] 1.07 | P. vulgatus RND KO 1.05 | P. vulgatus WT 1.08 | [3] 1.02 | [4] 0.998

CSc1ccc2c(c1)N(CCC1CCCCN1C)c1ccccc1S2 (stereo not drawn) [Thioridazine hydrochloride]
inactive: [1] 0.978 | Shigella flexneri 1 | Vibrio cholerae 0.957 | [2] 0.975 | P. vulgatus RND KO 0.88 | P. vulgatus WT 0.796 | [3] 0.99 | [4] 0.957

CN(C)CCN(Cc1cccs1)c1ccccn1 [Methapyrilene hydrochloride]
inactive: [1] 0.977 | Shigella flexneri 0.972 | Vibrio cholerae 0.995 | [2] 0.994 | P. vulgatus RND KO 1.01 | P. vulgatus WT 0.995 | [3] 1 | [4] 0.985

CCCc1nc(C)c2c(=O)nc(-c3cc(S(=O)(=O)N4CCN(CC)CC4)ccc3OCC)[nH]n12 [Vardenafil]
inactive: [1] 1.01 | Shigella flexneri 1 | Vibrio cholerae 1.01 | [2] 1.01 | P. vulgatus RND KO 1.01 | P. vulgatus WT 1.01 | [3] 0.983 | [4] 0.984

O=C(O)CCCC[C@@H]1SC[C@@H]2NC(=O)N[C@@H]21 [Biotin]
inactive: [1] 0.992 | Shigella flexneri 0.975 | Vibrio cholerae 1 | [2] 0.946 | P. vulgatus RND KO 1.01 | P. vulgatus WT 1.03 | [3] 1 | [4] 1

NS(=O)(=O)Cc1noc2ccccc12 [Zonisamide]
inactive: [1] 1.01 | Shigella flexneri 0.997 | Vibrio cholerae 0.997 | [2] 1 | P. vulgatus RND KO 1 | P. vulgatus WT 1 | [3] 0.998 | [4] 1.01

CCCNCC(O)COc1ccccc1C(=O)CCc1ccccc1 (stereo not drawn) [Propafenone hydrochloride]
inactive: [1] 1 | Shigella flexneri 0.994 | Vibrio cholerae 0.979 | [2] 0.99 | P. vulgatus RND KO 1.03 | P. vulgatus WT 1.05 | [3] 0.988 | [4] 0.948

CC(=O)CC(c1ccc([N+](=O)[O-])cc1)c1c(O)c2ccccc2oc1=O (stereo not drawn) [Acenocoumarol]
inactive: [1] 0.985 | Shigella flexneri 1.01 | Vibrio cholerae 0.938 | [2] 0.991 | P. vulgatus RND KO 1.07 | P. vulgatus WT 1.06 | [3] 0.999 | [4] 0.999

COC1=C(OC)C(=O)C(CCCCCCCCCCO)=C(C)C1=O [Idebenone]
inactive: [1] 1.02 | Shigella flexneri 1.01 | Vibrio cholerae 0.989 | [2] 1.02 | P. vulgatus RND KO 0.913 | P. vulgatus WT 0.95 | [3] 1.01 | [4] 0.972

NS(=O)(=O)c1cc2c(cc1Cl)NC(CC1CCCC1)NS2(=O)=O (stereo not drawn) [Cyclopenthiazide]
inactive: [1] 1 | Shigella flexneri 0.972 | Vibrio cholerae 0.98 | [2] 0.971 | P. vulgatus RND KO 0.978 | P. vulgatus WT 0.993 | [3] 1 | [4] 0.991

CC(=O)OCC1=C(C(=O)O)N2C(=O)[C@@H](NC(=O)Cc3cccs3)[C@H]2SC1 [Cephalothin sodium salt]
active: [1] 0.00459 | Shigella flexneri 0.025 | Vibrio cholerae 0.0489 | [2] 0.0158 | P. vulgatus RND KO 0.00752 | P. vulgatus WT 0.0068 | [3] 0.00336 | [4] 0.00338

O=C(O)Cc1sc(-c2ccccc2)nc1-c1ccc(Cl)cc1 [Fentiazac]
inactive: [1] 0.993 | Shigella flexneri 1.03 | Vibrio cholerae 1 | [2] 1.02 | P. vulgatus RND KO 0.896 | P. vulgatus WT 0.947 | [3] 1 | [4] 0.98

CC(C)NCC(O)COc1ccc(COCCOC(C)C)cc1 (stereo not drawn) [Bisoprolol hemifumarate]
inactive: [1] 1.03 | Shigella flexneri 1.03 | Vibrio cholerae 1.05 | [2] 1.02 | P. vulgatus RND KO 1.02 | P. vulgatus WT 1.08 | [3] 1.01 | [4] 1.01

CC(CN1c2ccccc2Sc2ccccc21)N(C)C (stereo not drawn) [Promethazine hydrochloride]
inactive: [1] 0.983 | Shigella flexneri 1.03 | Vibrio cholerae 0.961 | [2] 0.957 | P. vulgatus RND KO 0.718 | P. vulgatus WT 0.682 | [3] 1 | [4] 0.98

CC(=O)[C@H]1CC[C@H]2[C@@H]3CC=C4C[C@@H](O)CC[C@]4(C)[C@H]3CC[C@]12C [Pregnenolone]
inactive: [1] 1 | Shigella flexneri 0.985 | Vibrio cholerae 0.996 | [2] 1 | P. vulgatus RND KO 1.02 | P. vulgatus WT 1.02 | [3] 0.993 | [4] 0.954

CCN(CCO)CCCC(C)Nc1ccnc2cc(Cl)ccc12 (stereo not drawn) [Hydroxychloroquine sulfate]
inactive: [1] 1 | Shigella flexneri 0.988 | Vibrio cholerae 1.01 | [2] 1.01 | P. vulgatus RND KO 1.02 | P. vulgatus WT 1.01 | [3] 1 | [4] 0.995

CC/C(=C(\c1ccccc1)c1ccc(OCCN(C)C)cc1)c1ccccc1 [Tamoxifen citrate]
inactive: [1] 1.01 | Shigella flexneri 1.01 | Vibrio cholerae 1 | [2] 0.981 | P. vulgatus RND KO 0.968 | P. vulgatus WT 0.978 | [3] 1 | [4] 1.01
